Data from PubChem BioAssay (NCATS).
Results filed as inconclusive are left out. Active and inactive are the calls of the source. Calls come from the whole dose curve; as a rule, active = well fitted inhibition curve with a large enough effect; inconclusive = small, poorly fitted or top-dose-only effect; inactive = flat fitted curve, though single readings scatter.

Target: Calcium and integrin-binding protein 1 (Homo sapiens) (UniProt Q99828)
Test: Primary qHTS for Identification of Calcium Integrin Binding Protein 1 (CIB1) Competitor (AID 1508620);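 note: GST tagged CIB1 binding a fluorescein labelled alphaIIb integrin peptide tracer; top concentration of the series differs between compounds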
Conditions: CIB1-GST / FITC-alphaIIb peptide fluorescence polarization; series mostly up to 57.7 µM; activity change, negative = inhibition: at the top concentration
Outline: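 Fluorescence polarization competition: CIB1-GST (1 uM final) preincubated with compound 15 min at room temperature, then FITC-labeled alphaIIb peptide (100 nM final) added for another 15 min. Polarization read at Ex 480/Em 540.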
% is set by controls: 0 for no effect and ±100 for the full control effect.

Calcium and integrin-binding protein 1 (Homo sapiens), sequence (Q99828 whole entry, looked up): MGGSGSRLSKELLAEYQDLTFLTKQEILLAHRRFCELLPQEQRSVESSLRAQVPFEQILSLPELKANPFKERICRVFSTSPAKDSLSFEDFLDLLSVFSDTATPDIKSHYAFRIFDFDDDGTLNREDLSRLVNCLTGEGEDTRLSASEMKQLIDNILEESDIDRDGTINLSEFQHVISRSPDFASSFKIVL

SMILES | activity change, negative = inhibition | Potency
Nc1c(Br)cc(Br)cc1CNC1CCC(O)CC1 (configuration not stated) | 1.2% [at 114 µM] (inactive) | –
CC(=O)OC[C@@]12[C@H](O)C[C@]3(C)C(=CCC4[C@@]5(C)CC[C@H](O[C@@H]6O[C@H](C(=O)O)[C@@H](O[C@@H]7O[C@H](CO)[C@@H](O)[C@H](O)[C@H]7O)[C@H](O)[C@H]6O[C@@H]6O[C@H](CO)[C@@H](O)[C@H](O)[C@H]6O)[C@](C)(CO)C5CC[C@]43C)[C@@H]1CC(C)(C)[C@@H](OC(C)=O)[C@@H]2O (some centres not stated) | 2.83% [at 30.2 µM] (inactive) | –
O=C(NN1CCCCC1)c1nn(-c2ccc(Cl)cc2Cl)c(-c2ccc(C#Cc3ccc(C(F)(F)F)cc3)s2)c1CNS(=O)(=O)N1CCCC1 | 3.06% [at 114 µM] (inactive) | –
C[C@@]12C[C@]3(O)O[C@H](O1)[C@]1(COC(=O)c4ccccc4)[C@H]3C[C@@]12O[C@@H]1O[C@H](COC(=O)c2ccccc2)[C@@H](O)[C@H](O)[C@H]1O | 4.37% (inactive) | –
COC(=O)[C@]12C(=O)C(C)=C(O)[C@@]1(C)C(C)=CC1[C@@]34CC[C@@H](OC(C)=O)C(C)(C)C3[C@H](C[C@]12C)OC4=O (some centres not stated) | -5.38% (inactive) | –
CC1OC(OC2C(CO)OC(OCC3OC(OC(=O)C45CCC(C)(C)CC4C4=CCC6C7(C)CCC(OC8OC(C(=O)O)C(O)C(OC9OC(CO)C(O)C(O)C9O)C8O)C(C)(C)C7CCC6(C)C4(C)CC5)C(O)C(O)C3O)C(O)C2O)C(O)C(O)C1O (configuration not stated) | 0.696% [at 12.4 µM] (inactive) | –
C[C@@H](OC(=O)/C=C/c1ccc(O)cc1)C1=C[C@]2(C=C[C@@H]3C(C(=O)O)=CO[C@@H](O[C@@H]4O[C@H](CO[C@@H]5O[C@H](CO)[C@@H](O)[C@H](O)[C@H]5O)[C@@H](O)[C@H](O)[C@H]4O)[C@@H]32)OC1=O | 2.59% [at 30.2 µM] (inactive) | –
CC1=CC[C@]2(C(=O)O[C@@H]3O[C@H](CO[C@@H]4O[C@H](CO)[C@@H](O[C@@H]5O[C@@H](C)[C@H](O)[C@@H](O)[C@H]5O)[C@H](O)[C@H]4O)[C@@H](O)[C@H](O)[C@H]3O)CC[C@]3(C)C(CCC4[C@@]5(C)C[C@@H](O)[C@H](O)[C@@](C)(CO)C5CC[C@]43C)C2C1C (some centres not stated) | -0.144% [at 30.2 µM] (inactive) | –
O=C1NC(Cc2ccc(O)cc2)C(=O)N2CCCC12 (configuration not stated) | -3.54% [at 114 µM] (inactive) | –
CC1=CC(=O)CC(C)(C)C1CCC(C)OC1OC(COC(=O)c2cc(O)c(O)c(O)c2)C(O)C(O)C1O (configuration not stated) | -5.6% (inactive) | –
O=C(O)CCc1cc2ccoc2cc1O[C@@H]1O[C@H](CO[C@@H]2OC[C@](O)(CO)[C@H]2O)[C@@H](O)[C@H](O)[C@H]1O | 1.83% (inactive) | –
CC1=C2C(=O)O[C@@H](c3ccoc3)[C@]2(C)CCC1 | – | inactive
CC12CC34C=CC(=O)C(C)(CCC(=O)O)C3C(CC1C4)O2 (configuration not stated) | -0.0631% [at 114 µM] (inactive) | –
CC1CCC2(C)C(CC(O)C(O)C23CO3)C1(C)CCC1=CC(=O)OC1O (configuration not stated) | -8.93% (inactive) | –
C[C@@H]1C(=O)O[C@H]2CC34[C@H]5C[C@@H](C(C)(C)C)C36[C@@H](OC(=O)[C@@H]6O)O[C@@]4(C(=O)O5)[C@]21O (some centres not stated) | 3.52% (inactive) | –
COC(=O)C1=CO[C@@H](O[C@@H]2O[C@H](CO[C@@H]3O[C@H](COC(=O)/C=C/c4ccc(O)cc4)[C@@H](O)[C@H](O)[C@H]3O)[C@@H](O)[C@H](O)[C@H]2O)[C@@H]2C(CO)=CC[C@H]12 | 1.47% [at 30.2 µM] (inactive) | –
COc1cc(/C=C/C(=O)OC2CC(OC(C)=O)C(OC(C)=O)C3C2CCC2C(=O)OC(c4ccoc4)CC23C)ccc1O[C@@H]1O[C@H](CO)[C@@H](O)[C@H](O)[C@H]1O (some centres not stated) | -1.53% [at 30.2 µM] (inactive) | –
O=C(/C=C/c1ccc(O)cc1)OCC1=C[C@@H](O)[C@@H]2C=CO[C@@H](O[C@@H]3O[C@H](CO)[C@@H](O)[C@H](O)[C@H]3O)[C@H]12 | 4.5% (inactive) | –
CO[C@H]1C=C2C(CC[C@H](O[C@@H]3O[C@H](CO)[C@@H](O)[C@@H](O)[C@H]3O)C2(C)C)[C@]2(C)CC[C@]3(C)C([C@H](C)C(O)C(C=C(C)C)O[C@@H]4O[C@H](CO)[C@@H](O)[C@@H](O)[C@H]4O)CC[C@@]3(C)C12 (some centres not stated) | 1.63% [at 30.2 µM] (inactive) | –
C=C1[C@@H]2CC[C@@]3(C)[C@H](c4ccoc4)OC(=O)C[C@]13O[C@H]1CC(=O)C(C)(C)[C@H](CC(=O)OC)[C@]12C | 0.208% (inactive) | –
COc1cc(/C=C/C(=O)O[C@H]2[C@H](O)[C@@H](CO)O[C@@]2(CO)O[C@H]2O[C@H](COC(=O)c3ccc(O)cc3)[C@@H](O)[C@H](O)[C@H]2O)cc(OC)c1OC | 5.12% [at 30.2 µM] (inactive) | –
CC1CC(O)C2(C)C(C(=O)O)=CCCC2C1(C)CCc1ccoc1 (configuration not stated) | -3.55% (inactive) | –
